Results taken from ChEMBL document CHEMBL3988442, “University of Dundee, Small-Polar-MMV Screening Library” (2021).
In all, about 48,000 compounds went through this assay and about 13,000 (27%) showed an effect of 50% or more. The list shows a part of the results.

Tested on: Wolbachia pipientis
Assay: Anti-Wolbachia Cell-Based Screen
Assay type: functional
Parameters: scale not given: in the data most compounds retested in dose-response had high values
Details: 5 µM

| Compound | Percent Effect |
| --- | --- |
| CN(C(=O)c1ccc(Cl)c(S(C)(=O)=O)c1)c1ccccc1 | -9.214% |
| Cc1ccccc1OCC1CCCN(C(=O)Cc2c[nH]c(=O)[nH]c2=O)C1 (configuration not stated) | -4.345% |
| Cc1cc(CN2CCC(O)(Cn3ccc4ncccc43)CC2)c(C)s1 | 75.84% |
| CCC(C)(NCC(=O)NC(=O)NC)c1nccs1 (configuration not stated) | 3.438% |
| Cc1cc(C)n(CC2CCCCN2CCCS(=O)(=O)N(C)C)n1 (configuration not stated) | 4.04% |
| Cn1cc(-c2ncnc3c2CCN(C(=O)N2CCOCC2)CC3)cn1 | -0.924% |
| COc1cc(C)cc(C(C(=O)O)N(C)Cc2ccon2)c1OC (configuration not stated) | -2.337% |
| CNS(=O)(=O)c1cccc(C(C)NCc2cccc(C)c2C)c1 (configuration not stated) | 8.764% |
| O=C(c1ccco1)N1CCC2(CCCN(c3ncc(F)cn3)C2)C1 (configuration not stated) | 95.74% |
| OCC1CCCCN1CCn1ccnc1-c1nc2ccccc2[nH]1 (configuration not stated) | 1.292% |
| O=C(c1coc2ccccc12)N1CCS(=O)(=O)CC1 | 0.973% |
| CCN1CCN(C2CCN(CCOc3ccc(F)cc3)CC2)C1=O | 105.5% |
| O=C(NC1CCCc2nc(N3CCOCC3)ncc21)C1CCCC1 (configuration not stated) | 122.7% |
| Cc1cc(Cc2ccccc2)cc(C2CCCNC2)n1 (configuration not stated) | 107.8% |
| Cc1cccc(C)c1NC(=O)c1cccc(N(C)S(C)(=O)=O)c1C | 108.1% |
| CCN(CC)c1ccc2ccc(C(=O)N(CCOC)CCOC)cn12.O=C(O)C(F)(F)F | 4.611% |
| CCOCc1nc(-c2cccc(OC)c2OC)n(C2CCN(C)CC2)n1 | 115.7% |
| O=C1OCCC1N1CCN(c2ccccn2)CC1 (configuration not stated) | 0.5958% |
| Cc1n[nH]cc1CNC(=O)[C@H]1CCCCN1C(=O)OC(C)(C)C | -12.93% |
| Cc1cnc(-c2nc(O)c3c(n2)CN(C(=O)C2CCCC2)CC3)cn1 | 133.6% |
| CN1CCN(c2ccc(NCc3ccc(OC(F)(F)F)cc3)cn2)CC1 | -13.31% |
| Cc1cc(N2CCC(n3cc(CCCO)nn3)CC2)ccn1 | 1.957% |
| NC(=O)c1ccnc(N2CCN(Cc3ccc(F)cc3Cl)CC2)c1 | 9.794% |

| Compound | Percent Effect |
| --- | --- |
| OCC(CO)Nc1cccc(C(F)(F)F)n1 | -11.08% |
| CCCN1CCCC2(CCN(c3nccc(OC)n3)C2)C1=O (configuration not stated) | 1.241% |
| O=C(NCC1CCN(CCc2ccccc2)C1)c1c(F)cccc1F (configuration not stated) | -12.95% |
| COc1cc(-c2nc3c([nH]2)CCCNC3=O)cc(OC)c1OC | 91% |
| Cc1ncsc1CN1CC[C@H]2OCC[C@@]2(C(=O)NCC2CC2)C1 | 4.364% |
| Cc1cc(CNC(=O)CCCN2CCCCC2)n(C)n1 | -11.62% |
| O=C(NC1CCCC1)N1CCCC(c2nccn2Cc2ccncc2)C1 (configuration not stated) | -3.815% |
| O=C(NC1CCNCC1)C1(N2CCCCC2)Cc2ccccc2C1 | 123.6% |
| COC(=O)N1CCC(NC(=O)Cn2cc(C)c3ccccc32)CC1 | -17.34% |
| CCCOc1ccc(NC(=O)NCCC(=O)N(C)C)cc1Cl | -12.35% |
| Cc1noc(C)c1CN1CC[C@H]2OCC[C@@H](C(=O)NCC3CC3)[C@@H]2C1.O=C(O)C(F)(F)F | -16.42% |
| Cc1cnn(CCNCC(=O)NCC2(c3ccccc3)CC2)c1 | 75.55% |
| Cc1cc2cccc(C(=O)N3CC[C@](C)(O)[C@H](C)C3)c2o1 | 15.88% |
| O=C(c1ccc[nH]1)N1CCCn2c(CN3CCCCC3)nnc2C1 | 104.7% |
| COc1ccc(-c2noc(Cn3cnc(C)c3)n2)c(OC)c1OC | 10.58% |
| COC(=O)C(NC(=O)c1cc(F)cc(F)c1)c1cccnc1 (configuration not stated) | 7.008% |
| Cc1nn(C(C)C)c(C)c1S(=O)(=O)Nc1cccc(F)c1 | 2.276% |
| CC(C)(C)c1nccc(N2CCN(C3CCS(=O)(=O)C3)CC2)n1 (configuration not stated) | -14.65% |
| Cn1c(N)nnc1SCc1cc(Br)ccc1Cl | -1.725% |
| CCCN1C[C@H]2CC[C@@H]1CN(Cc1ccc(-n3cccn3)cc1)C2 | 12.23% |
| CC(C)(C)c1nc(CN2CCCC2Cn2cncn2)no1 (configuration not stated) | 86.44% |
| Cc1nnc([C@]23COC[C@H]2CN(Cc2cccs2)C3)o1.O=C(O)C(F)(F)F | 0.3646% |
| N[C@H]1CN(S(=O)(=O)N2CCCC2)C[C@@H]1c1ccccc1 | -9.902% |

| Compound | Percent Effect |
| --- | --- |
| CC1CN(Cc2noc(C3CC3)n2)CCN1Cc1nccn1C (configuration not stated) | -7.382% |
| O=C(CC1CCCO1)NS(=O)(=O)Cc1cc(-c2ccccc2)no1 (configuration not stated) | 94.25% |
| Cc1cc2c(=O)n(CCSc3ncn[nH]3)cnc2s1 | 95.33% |
| COCc1cc(CC2(NCc3ccccc3Cl)COC2)no1 | -15.27% |
| CC(=O)N1CCCn2c(nc(CNS(=O)(=O)C3CC3)cc2=O)C1 | -2.795% |
| Cc1ncc(C(=O)N2CC[C@@]3(O)CCN(C(=O)N(C)C)C[C@H]3C2)cn1 | -6.772% |
| O=C(NCCNc1cncc(Br)c1)c1ccc(O)cc1 | -0.2825% |
| CN(C)CCN1CCOCC2(CCCN(C(=O)c3ccccc3)C2)C1.O=C(O)C(F)(F)F.O=C(O)C(F)(F)F (configuration not stated) | -4.449% |
| Cc1cccc(CN2C[C@@H]3CN(C(=O)c4ccsc4)C[C@@H]3C2=O)c1 | 0.6245% |
| Cc1cc(C(F)(F)F)nc(C2(C)CCCN2CC(N)=O)n1 (configuration not stated) | 81.01% |
| CN(Cc1nc2ccccc2n1C)CC1CCCN1c1cccnn1 (configuration not stated) | -5.038% |
| CN(Cc1c(F)cccc1Cl)C(=O)c1cnn(CCN2CCOCC2)c1 | -8.866% |
| Cn1cc(C(=O)NC[C@@H]2OC[C@H]3CN(S(C)(=O)=O)CC[C@H]32)cn1 | -9.663% |
| O=C1C(NS(=O)(=O)c2cc(F)cc(F)c2)CCN1Cc1ccccc1 (configuration not stated) | -1.299% |
| CC(C)n1nc(Cn2cccn2)c2c1CN(C1CCOC1)C2.O=C(O)C(F)(F)F (configuration not stated) | -7.587% |
| CC(C)c1cc(C2CCCN2Cc2nc(-c3ccco3)no2)no1 (configuration not stated) | -36.51% |
| COc1ccccc1C(=O)N(C)C1CCN(c2ccccn2)CC1 | 177.1% |
| Cc1cc(Oc2ccccc2)nc(C2CCN(CCO)CC2)n1 | 153.9% |
| Cc1nc([C@@H]2C[C@@H]3CCN(C(=O)c4occc4C)C[C@H]3O2)no1 | -8.664% |
| Cc1nc(COCC2CN(C(=O)N(C)C)Cc3nccn3C2)cs1.O=C(O)C(F)(F)F (configuration not stated) | 91.86% |
| CCCN1CCCN(CCCOc2cccc(C#N)c2)CC1 | 7.264% |
